From the supplement of paper PMC6555819

Experiments:
Assay in all cases: PBM binding z-score (relative to random genomic background probes); higher = stronger binding; sequences stand for … in GC…GCGATTGACAGCGTAGAATGAAGG
[1] = system: FXR:RXRa (NR concentration 270 nM, RXRa partner concentration 90 nM)
Outline: (§1)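 Each nuclear receptor dimer, without ligand, was incubated for 1 h on custom Agilent 4×180K protein-binding microarrays. Binding was detected with antibodies against each partner (one per run), and scanned fluorescence was regression-normalized. The binding z-scores are referenced to random human genomic background probes.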

[2] = system: LXRa:RXRa (NR concentration 270 nM, RXRa partner concentration 90 nM)
Outline: as §1

[3] = system: LXRa homodimer (NR concentration 270 nM)
Outline: as §1

[4] = system: LXRb:RXRa (NR concentration 270 nM, RXRa partner concentration 90 nM)
Outline: as §1

[5] = system: LXRb homodimer (NR concentration 270 nM)
Outline: as §1

[6] = system: PPARa:RXRa (NR concentration 270 nM, RXRa partner concentration 90 nM)
Outline: as §1

[7] = system: PPARg:RXRa (NR concentration 180 nM, RXRa partner concentration 90 nM)
Outline: as §1

[8] = system: PPARg:RXRa 270nM:90nM, anti-RXR (NR concentration 270 nM, RXRa partner concentration 90 nM)
Outline: as §1

[9] = system: PPARg:RXRa 30nM:10nM, anti-RXR (NR concentration 30 nM, RXRa partner concentration 10 nM)
Outline: as §1

[10] = system: PPARg:RXRa 90nM:30nM, anti-RXR (NR concentration 90 nM, RXRa partner concentration 30 nM)
Outline: as §1

Row | Sequence | PBM binding z-score [1] | PBM binding z-score [2] | PBM binding z-score [3] | PBM binding z-score [4] | PBM binding z-score [5] | PBM binding z-score [6] | PBM binding z-score [7] | PBM binding z-score [8] | PBM binding z-score [9] | PBM binding z-score [10]
1 | CCTTACGAGTCACTGACAGGTTATAGCATTTGGA | 0.777 | 1.14 | 0.907 | 1.29 | 0.779 | 0.873 | 0.529 | 0.102 | 0.331 | 0.375
2 | GTTCGGAGGACAAGGTCAGAGCTTTGTCCGTAGA | 1.57 | 1.48 | -0.204 | 0.904 | -0.834 | 2.16 | 0.427 | 1.29 | -0.266 | 0.514
3 | CAGACTGGGGCATAAGGTTACCATAAGCCAGCCC | 0.722 | 2.35 | -0.275 | 1.27 | -0.727 | 2.55 | 3.37 | 3.96 | 2.09 | 3.72
4 | GCTAGTTGGTCAGTAAAAGGGCACACACCGGTCG | 0.16 | 0.257 | 0.266 | 0.266 | -0.104 | 0.841 | 0.709 | 1.04 | 0.0544 | 0.502
5 | GCTATCAGGCCATTTGGGTCACTCAATGACGGGC | 0.309 | 0.382 | -0.0509 | 0.286 | 0.109 | 1.73 | 0.893 | 0.805 | -0.227 | 0.276
6 | ACTCGGAGGACAAAGGTCTGAGCTACGCCAGTGA | -0.108 | -0.415 | -0.354 | -0.796 | -0.665 | 0.582 | 1.95 | 3.29 | 1.06 | 3.02
7 | CGAACTAGGTTAGAACAGGACAGTGAAGGATGAT | 0.283 | 0.174 | -0.0175 | -0.235 | 0.0334 | 1.22 | 1.6 | 1.27 | 0.448 | 0.886
8 | GCATATACGTAATACAAGGTGAAAGTCCGATTGT | 0.409 | 0.28 | 0.383 | 0.441 | 0.0307 | 0.855 | 0.906 | 0.499 | 0.287 | 0.554
9 | CGTCCCAGGTCAGAGAGGTCAGTGAATGCCGAGT | 4.31 | 4.12 | 2.6 | 3.58 | 0.209 | 3.75 | 2.21 | 2.76 | 0.0256 | 1.76
10 | GCAGACAGGTGAAACGCAGGTAACACAGGGTGGC | -0.0327 | -0.0189 | -0.439 | -0.317 | -1.1 | 0.885 | 0.859 | 0.128 | -0.52 | -0.381
11 | CCGACTGGGGCAAGGTTACCACAACGCACAGCCA | 0.0767 | 0.351 | -0.32 | 0.671 | -1.11 | 1.98 | 2.91 | 3.54 | 1.2 | 2.55
12 | GCGACTGGGGGATCAGCAGGTTACCATAACTTAA | 0.383 | 0.523 | 0.0867 | 2.54 | 5.33 | 1.5 | 0.824 | 1.73 | 0.24 | 1.15
13 | CGTCCAAGGTCAGAGAGGACAGTGAATGCCGAGT | 4.64 | 3.42 | 0.241 | 2.28 | -0.021 | 3.85 | 2.24 | 2.75 | 0.355 | 1.59
14 | TCATATAGGTAAAGGTGAAAGTCGAACGATATGA | 0.768 | 1.27 | -0.00869 | 1.05 | -0.112 | 3.41 | 4.01 | 4.55 | 4.42 | 4.75
15 | ACAGACAGGTGAATGAAGGTAACTCAGCTGGACG | 0.255 | -0.0154 | -0.43 | -0.273 | -0.569 | 0.447 | 0.97 | 0.258 | 0.0803 | 0.0876
16 | CCTTACGGGTCACGAGTTTATAGCACGACGAGCG | 6.13 | 3.82 | 0.393 | 3.41 | 0.252 | 5.25 | 5.99 | 5.87 | 2.81 | 4.64
17 | TCCATTAGTTGAAGGGCAACCGACGAGTCCGTTT | 1.27 | 1.35 | 0.397 | 1.23 | 0.255 | 1.18 | 0.134 | 2.23 | 3.64 | 3.02
18 | CGTCCACGGTCAGAGAGGTCAGTGAATGCCGAGT | 2.16 | 1.89 | 1.45 | 1.77 | -0.73 | 2.33 | 0.382 | 0.996 | -0.638 | 0.247
19 | CCTGACGGGTCACTCCAGGTTATAGCATCGGAGT | 3.43 | 7.46 | 1.51 | 4.58 | -0.132 | 3.79 | 1.84 | 2.43 | 0.306 | 1.44
20 | CGAACTAGGTCATAGACAGGACAGTGAATAGTAA | 3.32 | 2.16 | 0.422 | 1.64 | -0.534 | 4.33 | 7.56 | 6.26 | 3.94 | 5.68
21 | AGAACGAGTGCACGCTGAGTTGATAGCAGAGTAG | -0.478 | -0.297 | -0.632 | -0.327 | -1.13 | 0.0263 | 0.542 | -0.2 | -0.197 | -0.307
22 | GCTTACGGGTCAAAGTTTATAGCATGAATAGAAT | 6.86 | 4.62 | 0.38 | 4.67 | 0.532 | 6.2 | 9.24 | 8.11 | 7.16 | 8.84
23 | CTAACTAGGTCATTGACAGGACAGTGAATAGTAA | 4.3 | 3.33 | 0.788 | 2.12 | 0.469 | 5.03 | 8.17 | 6.99 | 4.79 | 6.51
